Active and inactive are the calls of the source.

Test [1] concerns XIP peptide (Xip251-270) binding. In words: XIP fragment 251-270 binding compounds – biochemical, small-molecule microarray, fluorescence 635/667 nm, 0.1 µg/mL protein, primary screen (AID 1182). The conditions noted are these: fluorescent protein binding, 635 nm, higher = more signal, called active from +8 up or from −8 down.
A further test has as its system XIP peptide (Xip251-270). Description: compounds binding XIP fragment 251-270 – biochemical, small-molecule microarray, fluorescence 635/667 nm, 0.5 µg/mL protein, primary screen (AID 1183). The conditions noted are these: fluorescence 635 nm, higher = more signal.
Test [2] can be described thus: blood-stage malaria parasite viability loss – strain 3D7, DAPI fluorescence, 100 nL, primary screen (AID 1184).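 Note: parasites grown inside human red blood cells in medium with human serum.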 The conditions noted are these: P. falciparum 3D7 growth, 3 d, higher = more signal.
Test [3] concerns the target Homeobox protein Hox-A13 (Mus musculus) (UniProt Q62424). Description: disruptors of Hoxa13 oligonucleotide interaction – biochemical, fluorescence polarization, labeled oligonucleotide, primary screen (AID 1185). The conditions noted are these: Hoxa13:DNA binding, 15 min, higher = more signal, called active from +8 up or from −8 down. (Fluorescence polarisation rises when a labelled molecule tumbles more slowly, as on binding a larger partner.)

Sequence of Homeobox protein Hox-A13 (Mus musculus) (Q62424 whole entry, looked up): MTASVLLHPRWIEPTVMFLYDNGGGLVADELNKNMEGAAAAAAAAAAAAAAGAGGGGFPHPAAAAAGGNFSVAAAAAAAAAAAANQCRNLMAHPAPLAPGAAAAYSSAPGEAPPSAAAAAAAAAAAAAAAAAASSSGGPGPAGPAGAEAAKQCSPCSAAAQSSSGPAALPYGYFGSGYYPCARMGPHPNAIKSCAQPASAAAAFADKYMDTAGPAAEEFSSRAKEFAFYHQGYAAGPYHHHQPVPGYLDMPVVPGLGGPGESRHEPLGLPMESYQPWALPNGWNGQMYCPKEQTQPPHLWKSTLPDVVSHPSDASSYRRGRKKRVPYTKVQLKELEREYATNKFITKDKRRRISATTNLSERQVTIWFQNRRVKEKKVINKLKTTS

On to `C=CC[C@@H]1C=C[C@H](ON=C2C[C@@H](O)[C@@H](O)[C@@H]3[C@@H]4C(=O)N(CC)C(=O)[C@@H]4CC[C@@H]23)[C@@H](CO)O1`, for which the composite z-score in test [1] was -0.192 (inactive); in the test on XIP peptide (Xip251-270), -1.06. Besides, the z-score was -0.689 in test [2] and 0.0713 (inactive) in test [3].
The matching figures for `CCOC(=O)CCN1C(=O)[C@H]2[C@H]3[C@H](O)[C@H](O)CC(=NNC(=O)OCc4ccc(OC)cc4)[C@H]3CC[C@H]2C1=O`: 0.353 (inactive), 0.277, 0.144 and -3.67 (inactive).
Consider `CC(=O)OC[C@H]1O[C@H](CC=NOC[C@@H](O)[C@H]2O[C@@H]3OC(C)(C)O[C@@H]3[C@H]2O)C=C[C@@H]1OC(C)=O`, for which the figures for the composite z-score (in test [1]; in the test with XIP peptide (Xip251-270)) were 0.232 (inactive) and 0.732, respectively. For the same compound, the results for the z-score in test [2] and in test [3] were 0.158 and -0.147 (inactive), respectively.
The matching figures for `CON=C[C@@H](OC)[C@H](C)C=CCC(=O)OC`: -1.44 (inactive), -0.499, -0.166 and -0.326 (inactive).
The matching figures for `CCOC(=O)[C@H](CC(C)C)NC(=O)CCC1CC(OC(=O)NCCc2ccc(F)cc2)CC2(CCCC(COC(=O)NCc3cccc4ccccc34)O2)O1` (some centres not stated): -0.008 (inactive), 0.24, -1.48 and -5.81 (inactive).
The matching figures for `COCCNC(=O)OCC1CCCC2(CC(OC(=O)NCc3cccc4ccccc34)CC(CCC(=O)N[C@@H](C)C(=O)OC)O2)O1` (some centres not stated): 0.505 (inactive), 0.588, -1.85 and -3.88 (inactive).
In the case of `CN1CCc2nc(-c3ccccc3)c(-c3ccccc3)cc2C1`, the composite z-score is -0.368 (inactive) in test [1] and 0.0309 in the test with XIP peptide (Xip251-270). Moreover, the z-score in test [2] was 0.309; in test [3], -0.07 (inactive).
The matching figures for `COc1ccc(COC(=O)NN=C2C[C@@H](O)[C@@H](O)[C@@H]3[C@@H]4C(=O)N(C5CCCCC5)C(=O)[C@@H]4CC[C@@H]23)cc1`: 0.524 (inactive), 0.0499, -1.07 and -4.36 (inactive).

Source of the values: PubChem BioAssay.
